# Results reported in PubChem BioAssay AID2320 (National Center for Advancing Translational Sciences (NCATS), 2010).
# Results filed as inconclusive are left out. Entries that show only a call come without a potency. The source made the active and inactive calls. The call rests on the fitted dose curve.
# Assay: A qHTS for Small Molecule Inhibitors of Shiga Toxin (Confirmatory); further: nearly all actives have a fitted effect of over 75% in size
# Details: Cell-based Shiga toxin protection reporter assay; series mostly up to 38.3 µM
# Potency means the concentration at half of the fitted maximal effect.
row,SMILES,Potency
1,COc1ccc(CNC(=O)C(OC(=O)c2ccco2)c2ccccc2F)cc1 (stereo not drawn),inactive
2,CCNc1c(NC(=O)c2cccs2)c(=O)oc2ccccc12,inactive
3,O=S(=O)(c1ccsc1)N1CC=C(c2ccccc2)CC1,2.83 µM (active)
4,O=c1cc(-c2cccc(F)c2)[nH]c2ccc(Cl)cc12,inactive
5,O=C(CCN1C(=O)c2cccc3cccc(c23)C1=O)NC1CCS(=O)(=O)C1 (stereo not drawn),inactive
6,COC(=O)c1c(NC(=O)c2ccn(C)n2)sc2c1CCC2,2.83 µM (active)
7,CC(=O)Nc1ccc(N2N=C(C)C(N=Nc3ccccc3)C2=O)cc1 (stereo not drawn),11.3 µM (active)
8,CCCCOC(=O)c1ccc(N=Nc2c(C)c(C#N)c(O)[nH]c2=O)cc1,15.9 µM (active)
9,CS(=O)(=O)N(CC(=O)Nc1ccccc1Sc1ccccc1)C1CCCCC1,inactive
10,Cn1nccc1C(=O)Nc1sc2c(c1C#N)CCCC2,20 µM (active)
11,Oc1ccc(C2C[C@H]3CC[C@@H]2C3)cc1O (stereo partly drawn),22.5 µM (active)
12,CCN1CCN(Cc2nnc(-c3ccc(C)cc3)o2)CC1,inactive
13,Cc1cccc(NC(=O)C2CCCC2)c1,0.0252 µM (active)
14,COc1ccc(NC(=O)CSc2nccn2-c2cccc(OC)c2)cc1,inactive
15,Cc1nn(-c2ccc(C(=O)O)cc2)c2c1C(=O)CC(C)(C)C2,inactive
16,Cc1ccc(-c2nnc(SCC(=O)NC3CCCC3)n2C)cc1,inactive
17,CC1=C(C)C(OCCBr)N(c2cc(O)c(Cl)cc2F)C1=O (stereo not drawn),inactive
18,O=C(O)c1cc(S(=O)(=O)Nc2ccc(OCc3ccccc3)cc2)ccc1Br,7.11 µM (active)
19,Cc1cnc(NC(=O)c2c(Cl)cnn2C)s1,inactive

row,SMILES,Potency
1,CCc1ccc(C(=O)c2oc3nc(C)cc(C)c3c2N)cc1,5.04 µM (active)
2,CCCCc1ccc(NS(=O)(=O)N(C)C)cc1,inactive
3,CC(=O)c1ccccc1Oc1ncnc(N)c1[N+](=O)[O-],inactive
4,COc1ccc(NC(=O)c2c(Cl)n(C)c3ccccc23)cc1,11.3 µM (active)
5,CSc1nc2ccc(N3C(=O)C4CCCCC4C3=O)cc2s1 (stereo not drawn),inactive
6,Cc1cccc(NC(=O)CCN2C(=O)c3ccccc3S2(=O)=O)c1C,20 µM (active)
7,Cc1cc(C)n(-c2nc3c(c(=O)[nH]c(=O)n3C)n2Cc2cccc(Br)c2)n1,inactive
8,COc1ccc(C(=O)CC(=O)C(=O)Nc2ccc(C)cc2Cl)cc1,inactive
9,O=C(Nc1cccc(-c2csc(Nc3ccc(Cl)cc3)n2)c1)c1ccccc1,6.34 µM (active)
10,CC(=O)c1ccc2noc(-c3ccc(F)cc3)c2c1,11.3 µM (active)
11,O=C(CCS(=O)(=O)c1cccs1)Nc1ccc(C(=O)NCc2cccs2)cc1,inactive
12,O=C(NCCC1=CCCCC1)C1CCN(S(=O)(=O)c2cccc3cccnc23)CC1,inactive
13,COc1ccccc1CNC(=O)Cn1cc([N+](=O)[O-])ccc1=O,inactive
14,Cc1sc(NC(=O)COc2cccc(-n3cnnn3)c2)c(C#N)c1C,inactive
15,COc1ccc(CNCC(=O)Nc2sccc2C#N)cc1,20 µM (active)
16,COc1cc(/C=C2/C(=O)c3cccc([N+](=O)[O-])c3C2=O)c(Br)cc1O,22.5 µM (active)
17,CN1CCN(C(=O)CN(C)S(=O)(=O)c2ccc(F)cc2)CC1,inactive
18,CCN1CCN(Cc2c(O)ccc3c(=O)c(-c4ccc(OC)c(OC)c4)c(C(F)(F)F)oc23)CC1,inactive
19,CNC(=O)CSc1nnc(-c2cc(C)cc(C)c2)o1,inactive
